Assay results: PubChem BioAssay AID1222 (Sanford-Burnham Center for Chemical Genomics, 2008)
Out of some 190,000 compounds screened, fewer than 10 were called active. Not all results are given here. Entries with a potency or affinity are not part of this list. Unmarked numbers belong to inactive results.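 The calls were made as follows: active = EC50 below 50 µM in the dose-response confirmation; inactive = the rest.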

assay: protection against thapsigargin-triggered cell killing – 384-well, CSM14.1, ATP luminescence, primary screen (AID 1222); settings: CSM14.1 thapsigargin-induced death rescue, at 20 µM, active compounds read high;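 also: death triggered by thapsigargin at about 15 µM added after 2 h compound pretreatment; cell ATP read after overnight thapsigargin exposure of roughly 18 to 22 hours; reference of the scale not given here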

SMILES | cellular ATP content (survival)
Cc1ccc(-c2nc(CSCC(=O)N3CCN(c4ccccn4)CC3)c(C)o2)cc1 | -0.2%
COc1ccccc1OCc1ccc(C(=O)NCC(C)C)o1 | 2.9%
COc1cccc(CN=C2Nc3ccccc3CS2)c1 | 0.2%
O=C(Nc1cc(C(F)(F)F)ccc1N1CCOCC1)c1cccc(F)c1 | 0.4%
O=C(Nc1ccccc1)c1nn(-c2ccccc2)c(=O)cc1C(F)(F)F | 2%
COc1ccccc1C(C)N(C)Cc1nc(COc2ccccc2)no1 (configuration not stated) | -1.1%
COc1ccc(CCN(Cc2cccs2)S(=O)(=O)c2ccc(S(=O)(=O)N3CCCCCC3)cc2)cc1OC | -1.5%
O=C1c2cccc(OCC(=O)N3N=C(c4cccs4)CC3c3ccc(F)cc3)c2CCN1Cc1ccccc1 (configuration not stated) | -2.7%
CN1CCc2c(OCC(=O)N3N=C(c4cccs4)CC3c3ccc(F)cc3)cccc2C1=O (configuration not stated) | 1.4%
CC(C)OP(=O)(OC(C)C)C(Nc1ccccc1)c1ccccc1C(F)(F)F (configuration not stated) | 2.8%
CCOC(=O)c1c(NC(=O)C[n+]2ccc(N(C)C)cc2)sc(C)c1C | -2%
Cn1cc(Cl)c(C(=O)NNC(=S)NC2CCCCC2)n1 | 1.1%
COC(=O)c1sc2ccccc2c1-n1cccc1C(=O)C(=O)Nc1ccc(OC)cc1 | 4.6%
COc1ccc(/C=C(/NC(=O)c2ccccc2)c2nc3ccc(Cl)cc3[nH]2)cc1OC | 1.1%
Cc1ccccc1NS(=O)(=O)c1cc(C(=O)N2CCc3ccccc3C2)ccc1C | 0.4%
CC(C)(C)C(=O)Nc1nc(=S)ss1 | 0%
CCn1c(NCc2ccc3c(c2)OCO3)nc2ccccc21 | -1%
CCOC(=O)c1cnc(-n2nc(C)cc2C)nc1Nc1ccc2c(c1)OCO2 | -1.2%
CCn1cc(C(=O)O)c(=O)c2cc(S(=O)(=O)N(C)C)ccc21 | -1.2%
O=C(Nc1ccc(N2CCOCC2)cc1)c1ccc(Cl)nc1 | -0.7%
CCOc1ccccc1NC(=O)COC(=O)C(CC)c1ccccc1 (configuration not stated) | 0.7%

SMILES | cellular ATP content (survival)
CCCCP(=O)(CCCC)c1ccccc1C(=O)O | -0.7%
O=C(OCc1cc(=O)n2c(n1)sc1ccccc12)c1ccc(O)cc1O | -1.2%
COc1ccc(NC(=S)Nc2ccc(S(N)(=O)=O)cc2)c(OC)c1 | -0.3%
CC(=O)c1c(C)nc2ccc(Br)cc2c1C(=O)O | 0.7%
COc1cccc(C2CC(c3cccs3)=NN2C(=S)Nc2ccccc2)c1OC (configuration not stated) | 2.5%
COc1ccc(S(=O)(=O)N2CCC(C(=O)N3CCc4ccccc4C3)CC2)cc1Cl | 0.7%
CCOC(=O)c1cc2c(=O)n3ccccc3nc2n(Cc2ccccc2Cl)c1=N | -1.3%
CCCCNS(=O)(=O)c1ccc(S(=O)(=O)NCc2ccncc2)cc1 | -1.8%
Cc1nc(N2CCC(C(N)=O)CC2)c2c(-c3cccs3)csc2n1 | -2.2%
CCOC(=O)C1=C(C)Nc2ccccc2N=C1NC(=O)CCCN1C(=O)c2ccccc2C1=O | -1.5%
COc1cc([N+](=O)[O-])ccc1NC(=O)c1cccc(NC(=O)C(C)C)c1 | 2.2%
COC(=O)C1=NN(C(C)=O)C2(CC(=O)N(c3cccc(C)c3)C2=O)C1 (configuration not stated) | -0.1%
CCN(C(=O)COc1ccccc1)C1CCCCC1 | -1.5%
O=C(Nc1nnc(-c2ccco2)o1)c1ccc2ccccc2c1 | 11.1%
Cc1cc(NC(=O)CCC(=O)N(CC(=O)NC2CCCC2)c2ccccc2)no1 | 0.5%
O=c1cc(COn2nnc3ccc(C(F)(F)F)cc32)nc2sccn12 | -1.8%
O=C(Nc1ccc2nc(-c3cccnc3)[nH]c2c1)C12CC3CC(CC(C3)C1)C2 | -3.6%
c1ccc(-c2nccc(-c3ccc(-n4cnc5ccccc54)cc3)n2)cc1 | -0.9%
Cc1ccc(/C(O)=C2\C(=O)C(=O)N(CCc3c[nH]c4ccccc34)C2c2cccnc2)cc1 (configuration not stated) | 1.1%
CCN1C(=O)/C(=C/c2ccc(N3CCCC3)cc2)NC1=S | 0.3%
CCCN1C(=O)/C(=C/c2ccc(N3CCCC3)c(C)c2)NC1=S | -2%

SMILES | cellular ATP content (survival)
O=C(COC(=O)CCNS(=O)(=O)c1ccc2c(c1)OCCO2)NC1CCCc2ccccc21 (configuration not stated) | -0.1%
CCc1nnc(NC(=O)CCC(=O)NC2CCCCC2)s1 | -0.3%
CCCCNC(=O)Cc1ccc(Br)cc1 | 0.7%
CC1CCC2C(=O)N(c3ccc(Cc4ccncc4)cc3)C(=O)C2C1 (configuration not stated) | 0.4%
CC1(C(=O)NCCN2CCOCC2)C=CC2(CCCCC2)N1C(=O)c1ccccc1 (configuration not stated) | -4.5%
CC(=O)OCc1cc(-c2nn(C)c(=O)c3ccccc23)ccc1C | 1.5%
O=C(N/N=C/c1ccccc1OC(F)F)C1=COCCO1 | 0.4%
O=S1(=O)C=CC(Sc2nc3ccccc3[nH]2)C1 (configuration not stated) | 7.3%
Cc1ccc(S(=O)(=O)N2CCN(C(C)CC(=O)O)CC2)cc1 (configuration not stated) | -0.8%
O=C(OCCCC(=O)N1CCOCC1)c1ccccc1 | -1%
COc1cc(CN(C(=S)NCC(=O)NC2CCCC2)C2CCCC2)cc(OC)c1OC | 0.8%
CCOc1ccc(Nc2nc(Cc3nnc(SCC(=O)NC4CCCCC4)n3C)cs2)cc1 | -0.1%
COc1ccc(C(=O)OCC(=O)N(C)C2CCS(=O)(=O)C2)cc1S(=O)(=O)N1CCCc2ccccc21 (configuration not stated) | 1.7%
COc1ccc2c(c1)N(C(=O)CSc1n[nH]c(C)n1)C(C)(C)C=C2C | 5.3%
COc1ccc(/C=C/C(=O)OCC(=O)Nc2cc(C(F)(F)F)ccc2Cl)cc1 | -2.1%
Cc1cc(C)c(C(=O)CN2C(=O)NC3(CCCCC3)C2=O)cc1C | -0.6%
COc1ccc(S(=O)(=O)Oc2cccc(/C=N/N=C3/NC(=O)C(CC(=O)O)S3)c2)cc1 (configuration not stated) | 7.5%
CCCN1CCC(NC(=O)Nc2cc(Cl)ccc2OC)CC1 | 0.1%
CC(=O)N1CCN(c2ccc([N+](=O)[O-])c(NCc3cccnc3)c2)CC1 | -0.8%
N#Cc1cc(-c2ccccc2)nc(Oc2ccc(Cl)cc2)n1 | -1.2%
CCCn1nc2cc(C(=O)NCc3ccc(OC(F)(F)F)cc3)ccc2c1OCC | -1.1%

SMILES | cellular ATP content (survival)
Cc1ccc(S(=O)(=O)c2nc(-c3ccccc3)oc2NCc2cccnc2)cc1 | 3.8%
Cc1ccc(Nc2nc(-c3ccc(S(=O)(=O)N4CCOCC4)cc3)cs2)cc1Cl | -1.8%
CC(C)(C)N/N=C/c1c(O)n(-c2ccc(Cl)cn2)c(=O)c2ccccc12 | -1.2%
O=C(Nc1cccc(C2OCCCO2)c1)c1cccs1 | -3.3%
O=C(c1ccc2ccccc2c1)c1c[nH]cc1-c1ccccc1 | 0.1%
Cc1ccccc1NC(=O)C12CC3CCC1(C)C3(C)CO2 (configuration not stated) | 3.2%
CC12COC3(C(=O)Nc4ccccc4)CC1CCC32C (configuration not stated) | 0.2%
CN(C1CCCCC1)S(=O)(=O)c1ccc(NC(=O)CCC(=O)O)cc1 | -1.8%
O=C(N[C@@H](Cc1ccccc1)C(=O)O)c1cccnc1 | -0.2%
O=[N+]([O-])c1ccc(Nc2nc(Cl)nc(NCCO)n2)cc1 | -0.9%
Cc1ccc(S(=O)(=O)N2CCN(C(=O)CSc3nnc(C)c(=O)[nH]3)CC2)cc1 | 0.3%
O=C(NC(=S)N1CCN(c2ccccn2)CC1)c1ccco1 | -0.1%
COc1ccccc1NC(=O)C/C(C)=N/NC(=O)COc1c(Br)cc(Br)cc1OC | 2.1%
CCC(=O)N1CCc2cc(S(=O)(=O)CCC(=O)Nc3ccc(CC)cc3)ccc21 | -3.3%
O=c1[nH]c(CSc2nnc(-c3ccccc3)n2C2CCCCC2)nc2ccccc12 | 0.3%
CC1C(c2ccccc2)=[N+]([O-])C2(CCCCC2)N1O (configuration not stated) | -0.2%
Cn1c(=O)c2c(nc(CN3CCN(Cc4ccccc4)CC3)n2CCN2CCOCC2)n(C)c1=O | 2.6%
CCOc1ccccc1-n1c(SCC(=O)Nc2nccs2)nnc1-c1ccoc1C | 1.4%
O=c1[nH]c(CCC2CCCC2)nc2ccccc12 | -3.1%
